High-throughput results as filed in PubChem BioAssay.
TDP1 block = inhibitors of human tyrosyl-DNA phosphodiesterase TDP1; Q9NUW8; recombinant TDP1, AlphaScreen DNA substrate cleavage; Potency, µM (series often up to 130 µM), without a hit: top-dose activity change, negative = inhibition, usual class: inhibitors; 0.28% of 350,000 active; also: potency is read from the fitted curve at half-maximal effect; nearly all actives have a fitted effect of over 40% in size
Target sequence (Q9NUW8 whole entry, looked up): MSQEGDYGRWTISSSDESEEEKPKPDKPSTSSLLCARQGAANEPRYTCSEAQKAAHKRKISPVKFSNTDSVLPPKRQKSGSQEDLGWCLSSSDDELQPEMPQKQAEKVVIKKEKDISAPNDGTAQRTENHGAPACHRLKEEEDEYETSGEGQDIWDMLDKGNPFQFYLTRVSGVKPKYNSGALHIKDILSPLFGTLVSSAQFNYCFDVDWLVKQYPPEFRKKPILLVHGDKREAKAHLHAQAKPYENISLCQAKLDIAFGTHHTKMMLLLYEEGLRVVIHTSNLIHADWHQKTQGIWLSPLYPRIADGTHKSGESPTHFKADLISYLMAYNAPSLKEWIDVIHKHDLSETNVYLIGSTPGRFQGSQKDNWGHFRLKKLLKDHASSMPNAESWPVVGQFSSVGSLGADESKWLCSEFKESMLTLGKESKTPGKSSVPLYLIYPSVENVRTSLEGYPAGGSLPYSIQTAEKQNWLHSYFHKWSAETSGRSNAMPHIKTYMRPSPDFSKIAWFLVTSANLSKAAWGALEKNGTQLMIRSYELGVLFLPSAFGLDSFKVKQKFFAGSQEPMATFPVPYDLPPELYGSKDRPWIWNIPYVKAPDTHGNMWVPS
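Compounds were preincubated with Tdp1 (1 nM final) for 15 min at room temperature before substrate (15 nM final) started a 5 min reaction; beads (10 ug/ml final) were then added for 10 min before AlphaScreen detection.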
IL1B secr inh = blocks inflammasome-driven IL-1 beta release. 4.7% of 360,000 active. THP-1 LPS/ATP IL-1B secretion, AlphaLISA, 16 h; stronger effect = lower value. activity change, % at 57.5 µM; in the data active = activity change below about -50%; inconclusive = mostly about -30% to -49%
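THP-1 cells pretreated 1 hr with compounds (up to 57.5 uM final), then stimulated with LPS (250 ng/mL final) plus ATP (1.25 mM final); secreted IL-1B measured by AlphaLISA after 16 hr, decreased signal indicating inhibition.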
DT40 TDP1 CPT = DT40-hTDP1 cell growth loss with CPT | chicken DT40 Tdp1-/-;hTDP1 cells + 20 nM CPT, ATP luminescence, 48 h | Potency, µM (top dose mostly 46.2 µM), for inactives: at the highest dose activity change, negative = growth inhibition, most hits filed as inhibitors | 12% of 420,000 active | AID 686979; also: potency is read from the fitted curve at half-maximal effect; nearly all actives have a fitted effect of over 55% in size
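Cell growth measured by CellTiter-Glo luminescence after a minimum 48 h, 37 C compound exposure with 20 nM CPT in Tdp1-knockout DT40 cells stably expressing hTDP1, seeded 400/well; qHTS titration format.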
ELG1 repair inh = blocks ELG1-dependent DNA repair in HEK293T cells | HEK293T ELG1-luciferase reporter, luminescence, 16 h; DNA damage induced by 5-fluorouridine | Potency, µM (highest dose often 46.1 µM), for inactives: top-dose activity change, negative = inhibition, hits mostly inhibitors | 2.3% of 330,000 active; also: potency is read from the fitted curve at half-maximal effect; nearly all actives have a fitted effect of over 55% in size
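In this reporter screen, reduction of luminescence relative to DMSO vehicle indicated activity. Compounds and 5-fluorouridine were added together to 2,000 cells per well, incubated for 16 hr at 37 °C, then developed with ONE-Glo.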
Giardia kill = kills Giardia lamblia; activity change, % at 7.66 µM, hits read low; 0.15% of 340,000 active; Giardia lamblia trophozoite viability; in the data active = activity change below about -80%; inconclusive = between about -30% and that limit;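 also: parasites exposed to compound for two days anaerobically before the ATP read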
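Killing of trophozoites was scored by loss of ATP luminescence after a 48 hrs anaerobic exposure to compounds at 37 deg C, using 100 cells per well.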
TDP1 cell noCPT = qHTS for Inhibitors of human tyrosyl-DNA phosphodiesterase 1 (TDP1): qHTS in cells in absence of CPT; DT40 Tdp1-/- hTDP1 cells, no CPT, ATP luminescence, 48 h; Potency, µM (highest dose often 46.2 µM), for inactives: at the highest dose activity change, negative = growth inhibition, most hits filed as inhibitors; 15% of 420,000 active; AID 686978, 2013; also: potency is read from the fitted curve at half-maximal effect; nearly all actives have a fitted effect of over 55% in size
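DT40 Tdp1-/-;hTDP1 cells, no CPT (DMSO vehicle only), 400 cells/well; compounds pin-transferred; ≥48 hr, 37 °C; CellTiter-Glo 30 min RT dark, luminescence read.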
* marks the source's active call; other numbers are inactive results; i = inactive; ? = inconclusive; . = not tested or not shown; [ ] = remark or other dose. A selection: hits, their analogues and other compounds. The true share with any hit is near 19%. Unless noted, calls follow the shape of the dose curve; as a rule, active = well fitted curve in the direction sought with a large enough effect; inconclusive = small, poorly fitted or top-dose-only effect, or another doubt; inactive = no such curve, though single readings can be large; an effect the other way counts as inactive or inconclusive. % is scaled to controls: 0 for no effect and ±100 for the full control effect.

SMILES	TDP1 block	IL1B secr inh	DT40 TDP1 CPT	ELG1 repair inh	Giardia kill	TDP1 cell noCPT
CC(C)CCNC(=O)C1CCC(=O)N1CCc1ccccc1 (centres undefined)	.	3	-8%	-3%	2	-25%
CC(C)OC(=O)c1cccc(C(=O)OCc2ccco2)n1	-6%	-74*	?	?	5	21µM*
Cc1cccc(CCN2C(Nc3ccccc3)=NC[C@@H]2CC(C)C)c1	-4%	-54*	18µM*	-5%	-5	21µM*
Cc1cccc(C)c1NC(=O)C(c1ccc(C#N)cc1)n1c(=O)c(-c2cc3ccccc3[nH]2)nc2ccccc21 (centres undefined)	.	98	12µM*	.	.	9.2µM*
CCCCCCCNC(=O)C1(CC2CC(c3ccc(Cl)cc3)=NO2)CCN(C(=O)OC(C)(C)C)CC1 (centres undefined)	.	-10	?	?	12	21µM*
COc1cc(/C=N/NC(=O)c2ccc(-c3ccccc3)cc2)cc(OC)c1OC	5%	-20	21µM*	16µM*	22	?
CCN(CC)S(=O)(=O)c1cccc(NC(=S)NC(=O)/C=C/c2ccc(S(=O)(=O)N3CCOCC3)cc2)c1	8%	?	0%	?	-17	?
Cn1c(=O)c2cc(NC(=S)NC3CCCCC3)ccc2n1Cc1cccc(C(F)(F)F)c1	.	-27	?	.	.	?
CN(C)S(=O)(=O)c1cccc(NC(=S)Nc2ccc(Cl)cc2Cl)c1	-1%	-5	?	?	8	16µM*
COc1ccc(CCNc2cc(N3CCN(C(=O)c4ccccc4F)CC3)ccc2[N+](=O)[O-])cc1OC	6%	-2	4.6µM*	4.1µM*	-3	5.2µM*
Cn1c(=O)c2cc(C(=O)Nc3cccc(C#N)c3)sc2c2ccccc21	0%	.	?	.	.	2%
O=C(NC1CC(=O)N(c2ccc(Cl)cc2)C1)C1CCCCC1 (centres undefined)	3%	.	-12%	.	.	4%
COc1ccc(-n2nc(C(=O)NCC(=O)NCCN(C)C)c3ccccc3c2=O)cc1	.	?	-5%	10%	27	2%
Cc1ccc(NC(=O)c2cn(CCC#N)nc2-c2cccs2)c([N+](=O)[O-])c1	-2%	0	?	?	-18	12µM*
CCOC(=O)c1ccc(N2CCN(c3ccccc3OC)CC2)c(NC(=O)Nc2ccc(CC)cc2)c1	3%	.	?	.	.	?
COC(=O)c1ccc(C(=O)N2CCCC(Nc3ccc(C(C)C)cc3)C2)nc1 (centres undefined)	7%	11	?	-3%	-12	-14%
CC1CC(=O)Nc2ccccc2N1C(=O)CSc1ccc2ccccc2n1 (centres undefined)	0%	-9	16µM*	-6%	7	?
CC(Oc1ccccc1)C(=O)Nc1nnc(S(=O)(=O)N(C)c2ccccc2)s1 (centres undefined)	5%	25	?	9%	7	?
O=c1[nH]c2cc([N+](=O)[O-])cc(Cl)c2c2ccccc12	.	1	?	.	.	?
CC1CC(C)CN(C(=O)c2ccc(S(=O)(=O)N3CC(C)CC(C)C3)cc2)C1 (centres undefined)	0%	-77*	23µM*	?	1	18µM*
COC(=O)c1cc2cc(NS(=O)(=O)c3ccc(C)cc3)ccc2s1	0%	8	?	-14%	-8	-27%
O=C1C[C@@H]2c3c(cccc3CN1Cc1ccc(F)cc1)C[C@@H](O)[C@H]2O	0%	5	10%	-1%	-18	-2%
CCN(CC)S(=O)(=O)c1cccc(-c2nnc(SCC(=O)c3cc(C)n(C)c3C)o2)c1	9%	-25	21µM*	?	-3	21µM*
CCOC(=O)C1(C)C=C(Nc2ccc(C(N)=O)cc2)C(=O)N1c1ccccc1 (centres undefined)	.	.	?	.	.	-12%
COc1ccc(S(=O)(=O)NCC(c2cccs2)S(=O)(=O)c2ccccc2)cc1OC (centres undefined)	3%	.	?	.	.	-19%
SMILES	TDP1 block	IL1B secr inh	DT40 TDP1 CPT	ELG1 repair inh	Giardia kill	TDP1 cell noCPT
O=C(c1ccccc1NS(=O)(=O)c1cccc(C(F)(F)F)c1)N1CCc2ccccc21	3%	20	-9%	0%	-3	?
O=C(CN(C(=O)c1ccccc1Cl)C1CCCCC1)Nc1ccc(Cl)c([N+](=O)[O-])c1	2%	?	?	?	0	?
CCC(CC)C1C(C#N)=C(N)Oc2n[nH]c(C)c21 (centres undefined)	6%	-88*	18µM*	0%	-4	16µM*
O=C(NCc1ccccc1)c1onc(CSc2ccccc2)c1C(=O)NCC1CC1	-4%	-52*	13µM*	23µM*	-26	21µM*
CCOc1ccc(-n2c(SC(C)C(=O)OC)nc3c([nH]c4ccccc43)c2=O)cc1 (centres undefined)	5%	.	?	.	.	?
O=C(NCc1cc(C(F)(F)F)ccc1Cl)c1cccc2c1C(=O)c1ccc(N3CCC(N4CCCCC4)CC3)cc1S2(=O)=O	.	92	5.2µM*	.	.	2.9µM*
O=C(Nc1ccccc1C(=O)Nc1ccncc1)c1ccccc1	-3%	6	-23%	20%	-12	-20%
O=C(CCCCN1CCCCC1)c1ccc2c(c1)Cc1ccccc1-2	1%	-5	?	11%	9	21µM*
O=C(NC1CCCCC1)N1CCN(c2ccc(Cl)cc2)CC1	2%[56.1 µM]	-23	?	?	5	?
CCN1CCCC(OC(=O)c2cc(-c3ccc(C)cc3)nc3ccccc23)C1 (centres undefined)	8%	-147*	?	-5%	-20	16µM*
Cc1ccc(C(=O)OCC(=O)NC2CCCC(C)C2C)cc1S(=O)(=O)N1CCCCC1 (centres undefined)	1%	9	21µM*	?	-8	?
COC(=O)c1ccc(NC(=O)Nc2ccc(F)cc2F)cc1	4%	-53*	8.2µM*	?	-5	6.5µM*
COc1ccccc1N1CCN(C(=O)CCS(=O)(=O)c2cc(Br)cc3c2N(C(=O)C2CC2)CC3)CC1	5%	.	16µM*	.	.	?
O=C(O)CC1S/C(=N\N=C2\C(=O)Nc3ccccc32)N(c2ccc(O)cc2)C1=O (centres undefined)	.	13	-10%	-1%	-12	22%
Cc1cc2nccc(-c3ccc(Cl)cc3Cl)n2n1	.	47	?	?	-3	?
COC(=O)c1ccc(/C=C(\C#N)c2ccccn2)cc1	1%	25	?	?	0	?
